MARV entry inh: blocks Marburg virus binding to or entry into cells | Potency, µM (highest dose often 37.8 µM), inactives show at the highest dose activity change, negative = inhibition, usual class: inhibitors | Marburg virus pseudotyped entry inhibition, cell reporter | 1.8% of 300,000 active; calls by dose curve; tested in HEK293 cells; note: potency is the fitted concentration of half-maximal effect
Pf growth 96h: P. falciparum growth inhibition at 96 hour, primary screen for plastid delayed-death inhibitors. Potency, µM (highest dose often 28.7 µM), without a hit: top-dose activity change, negative = inhibition, most hits filed as inhibitors. P. falciparum luciferase reporter growth, 96 h. 6.9% of 320,000 active; note: potency is the fitted concentration of half-maximal effect
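P. falciparum expressing integrated firefly luciferase grown in erythrocytes (2% hematocrit, 0.05% parasitemia final) with compounds for 96 hours at 37 C, 5% CO2. Growth inhibition read as loss of luminescence after adding luciferase detection reagent.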
HCMV inh: blocks human cytomegalovirus replication; HFF cells, HCMV-luciferase reporter, 72 h; active compounds read low; activity change, negative = inhibition, % at 57.5 µM; 4.5% of 410,000 active; in the data active = activity change below about -60%; inconclusive = no clear call, values can overlap the other calls; inactive = above about -39%
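Compounds were evaluated in HFFs infected with an HCMV luciferase reporter virus (MOI 1 PFU/cell). Luciferase in lysates collected 72 h post infection served as the replication measure.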
HCV inhibitor: blocks hepatitis C virus; Huh7.5.1 HCVcc-Cre infection, luciferase reporter, 44 h; Potency, µM (highest dose often 41.8 µM), without a hit: top-dose activity change, negative = inhibition, usual class: inhibitors; 3.4% of 340,000 active; AID 651820; note: potency is the fitted concentration of half-maximal effect
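Cells (1,000/well) were plated 4 h before compound, then infected with HCVcc-Cre virus (~0.5 moi). After 44 h further culture, infection was read as luciferase luminescence following a 15 min substrate incubation at room temperature.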
Lassa entry inh: blocks Lassa virus binding to or entry into cells; Lassa virus pseudotype entry inhibition, cell reporter; Potency, µM (highest dose often 37.9 µM), inactives show top-dose activity change, negative = inhibition, actives largely listed as inhibitors; 1.2% of 300,000 active; calls by dose curve; tested in HEK293 cells; note: potency is the fitted concentration of half-maximal effect; nearly all actives have a fitted effect of over 50% in size
Pf growth 48h: P. falciparum growth inhibition at 48 hours (one generation). AID 504832. P. falciparum luciferase growth in erythrocytes, 48 h. Potency, µM (doses to about 28.7 µM), for inactives: at the top dose activity change, negative = inhibition, hits mostly inhibitors. 5.9% of 310,000 active; note: potency is the fitted concentration of half-maximal effect
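In quantitative HTS format, infected erythrocytes bearing luciferase-reporter parasites were treated for a single generation at 37 C. Luminescence after adding detection reagent served as the growth measure.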
The depositor's hits bear a star; [ ] = dose if it differs, or a comment. An excerpt weighted towards active compounds, which were near 14% of everything screened. Unless noted, calls come from the whole dose curve; as a rule, active = well fitted inhibition curve with a large enough effect; inconclusive = small, poorly fitted or top-dose-only effect, or another doubt; inactive = no such curve, though single readings can be large or run the other way. % is set by controls: 0 for no effect and ±100 for the full control effect.

Screening Cc1ccc(N/C(N)=N/c2nc(C)cc(N3CCCCC3)n2)c(C)c1 returned MARV entry inh inconclusive, Pf growth 96h inconclusive, HCMV inh inconclusive, HCV inhibitor 2.8µM*, Lassa entry inh inconclusive and Pf growth 48h 0%.
`Cc1ccc(NC(=O)C2CCN(c3ncnc4sc(C)c(C)c34)CC2)cc1S(=O)(=O)N(C)C` gave MARV entry inh inconclusive, Pf growth 96h 4.7µM*, HCMV inh inconclusive, HCV inhibitor 10µM*, Lassa entry inh -17% and Pf growth 48h 4.1µM*.
Screening Cc1ccc(OCC(=O)Nc2ccc(S(=O)(=O)Nc3ncccn3)cc2)c(C(C)(C)C)c1 returned HCMV inh 2 and Lassa entry inh -3%[46.1 µM].
`Cn1c(NCc2ccccc2)nc2c1c(=O)n(Cc1ccccc1)c(=O)n2C` gave MARV entry inh -16%, Pf growth 96h 3.7µM*, HCMV inh -2, HCV inhibitor -22%, Lassa entry inh -16% and Pf growth 48h 7.4µM*.
For CCN(CC)C(=O)COc1coc(CN2CCN(c3ccccc3)CC2)cc1=O the results were MARV entry inh 0%[46.1 µM], Pf growth 96h 10µM*, HCMV inh -22, HCV inhibitor 8%, Lassa entry inh 21%[46.1 µM] and Pf growth 48h -5%.
CCNC(=S)NNC(=O)c1cc(-c2ccc(OC)cc2)nc2ccccc12 was read as MARV entry inh 0.65µM*, Pf growth 96h -41%, HCMV inh 134, HCV inhibitor 14%, Lassa entry inh 3.3µM* and Pf growth 48h -32%.
`OCC[C@@H]1C[C@H](O)[C@@H](O)[C@]2(OCc3cc(Cl)ccc32)O1` gave HCMV inh 10.
CC(=O)Nc1cc(C(=O)N2CCN(C)CC2)ccc1S(=O)(=O)c1ccc(C)cc1 was read as MARV entry inh 16%, Pf growth 96h -26%, HCMV inh 1, HCV inhibitor 12% and Lassa entry inh 1%.
Cc1ccccc1CN1CCN(C(=O)c2cc(-c3ccncc3)nc3ccccc23)CC1 was read as MARV entry inh inconclusive, Pf growth 96h 46%, HCMV inh 36, Lassa entry inh inconclusive and Pf growth 48h 10%.
COc1ccc(C(=O)NC2CCCCCC2)cc1S(=O)(=O)N1CCCC1 was read as MARV entry inh 27%[46.1 µM], Pf growth 96h inconclusive, HCMV inh -63*, HCV inhibitor 5%, Lassa entry inh 20% and Pf growth 48h -24%.
For O=C(NCC1CCCN1S(=O)(=O)c1ccccc1)C(=O)NC1CC1 (stereo not drawn) the results were MARV entry inh 26%, Pf growth 96h 7%, HCMV inh -15, HCV inhibitor 3%, Lassa entry inh -1% and Pf growth 48h 48%.
Cc1ccc2sc3ccc(NC(=O)c4ccccc4Cl)cc3c(=O)c2c1 was read as MARV entry inh inconclusive, Pf growth 96h inconclusive, HCMV inh -89*, HCV inhibitor 8.9µM*, Lassa entry inh 1% and Pf growth 48h inconclusive.
For CCOC(=O)C1=C(C(=O)OCC)C2N(Cc3ccc(C#N)cc3)c3ccccc3[C@@]23C[C@@H](C(=O)OC)N(S(=O)(=O)c2ccc(OC)cc2)C3=N1 (stereo partly drawn) the results were HCMV inh -4.
`COc1ccc2c(c1)OC[C@H]1[C@H]2N2C(=O)c3cc(Br)ccc3NC(=O)[C@@]2(C)[C@H]1c1ccccc1` gave Pf growth 96h 5.2µM*, HCV inhibitor inconclusive and Pf growth 48h 1.7µM*.
`O=C(/C=C/c1ccc(Cl)cc1)N1CCN(c2ccc([N+](=O)[O-])c(N3CCOCC3)c2)CC1` gave MARV entry inh -10%, Pf growth 96h 10µM*, HCMV inh -38, HCV inhibitor 7.9µM*, Lassa entry inh 0% and Pf growth 48h inconclusive.
Cc1cc(NC(=O)COC(=O)c2ccc(Cl)cc2)no1 was read as HCMV inh 16.
Screening COc1ccccc1NC(=O)c1sc2nc3n(c(=O)c2c1C)N=C(c1cccc(Br)c1)CS3 returned HCMV inh 24 and Lassa entry inh 28%[46.1 µM].
Screening CCc1c(C)nc2cc(-c3cc(OC)cc(OC)c3)nn2c1N1CCN(CCN2CCOCC2)CC1 returned MARV entry inh inconclusive, Pf growth 96h 37%, HCMV inh 20, HCV inhibitor inconclusive, Lassa entry inh 22% and Pf growth 48h 1.3µM*.
CCOc1cc(N2CCOCC2)c(OCC)cc1NC(=O)c1ccccc1 was read as MARV entry inh -1%[46.1 µM], Pf growth 96h -9%, HCMV inh -25, HCV inhibitor inconclusive, Lassa entry inh 9% and Pf growth 48h inconclusive.
FC(F)(F)c1ccccc1CN1CCN(Cc2ccccc2)CC1 was read as MARV entry inh inconclusive, Pf growth 96h 35%, HCMV inh 16, HCV inhibitor 27% and Lassa entry inh -20%.
For CC1(C(=O)NS(=O)(=O)C2CC2)CCCN(C(=O)c2cc3ccccc3s2)C1 (stereo not drawn) the results were HCMV inh 16.
For Cc1oc2c(O)c(O)ccc2c(=O)c1-c1cnn(-c2ccccc2)c1 the results were MARV entry inh -1%, Pf growth 96h -15%, HCMV inh 10, HCV inhibitor -19%, Lassa entry inh -9% and Pf growth 48h inconclusive.
Screening Cc1ccc(NC(=O)CN2CCN(C3CCCCC3)C(=O)C2=O)cc1C returned HCMV inh 5 and Lassa entry inh 23%[46.1 µM].
Screening CCOCCCNC(=O)c1ccc(N2CCOCC2)c(NS(=O)(=O)c2ccc(OC)cc2)c1 returned MARV entry inh 0%, Pf growth 96h 7%, HCMV inh 11, HCV inhibitor -6%, Lassa entry inh 8% and Pf growth 48h 2%.
Screening Cn1nc(C(=O)Nc2cccc(C(F)(F)F)c2)c2ccccc2c1=O returned MARV entry inh -17%, Pf growth 96h 39%, HCMV inh 69, HCV inhibitor 6%, Lassa entry inh 2% and Pf growth 48h inconclusive.
OC(COC(c1ccc(Cl)cc1)c1ccc(Cl)cc1)CN1CCc2ccccc2C1 (stereo not drawn) was read as MARV entry inh inconclusive, Pf growth 96h 2.6µM*, HCMV inh -35, HCV inhibitor 13µM*, Lassa entry inh inconclusive and Pf growth 48h inconclusive.
CC(=O)Nc1cccc(NC(=O)C2(c3cccs3)CCOCC2)c1 was read as HCMV inh 29 and Lassa entry inh 21%[46.1 µM].
O=C(c1ccc(C(F)(F)F)cc1)N1CCC(=O)N([C@H](COCc2ccc(C(F)(F)F)cc2)Cc2ccccc2)CC1 was read as HCMV inh -31.
`COc1ccc(-c2nc(SCC(=O)Nc3ccc4c(c3)OCO4)c(-c3ccc(OC)cc3)[nH]2)cc1` gave MARV entry inh 7%[46.1 µM], HCMV inh -90* and Lassa entry inh 0%[46.1 µM].

Screening results (PubChem)
